Values joined by “and” are separate entries in the source; they are usually repeats but may differ in a detail not shown here. Equal values may be shown once. The panel holds about 83,000 compounds, 20% with a hit somewhere; the sample as a whole holds those more often.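 How to read the values: 0–100, growth inhibition (40 = 60% inhibited); 0, no net growth; -100 to 0, cell death (-40 = 40% of starting cells died; -100 = all dead).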 Values without a mark were called inactive. Active and inactive are the calls of the source. Rule for the calls: active = growth percent below 10; inactive = the rest.
What was measured:
Assay in all cases: NCI-60 one-dose screen, 48 h (100 = growth as untreated, 0 = no growth, -100 = all killed)
HT29 colon = conditions: 10 µM unless noted
SNB-75 CNS = conditions: 10 µM unless noted
SNB-19 CNS = conditions: 10 µM unless noted
U251 CNS = conditions: 10 µM unless noted
SK-MEL-5 melanoma = conditions: 10 µM unless noted
UACC-62 melanoma = conditions: 10 µM unless noted
LOX IMVI melanoma = conditions: 10 µM
SK-MEL-28 melanoma = conditions: 10 µM unless noted
SK-MEL-2 melanoma = conditions: 10 µM unless noted
EKVX NSCLC = conditions: 10 µM unless noted
SN12C renal = conditions: 10 µM unless noted
UO-31 renal = conditions: 10 µM unless noted
TK-10 renal = conditions: 10 µM unless noted
ACHN renal = conditions: 10 µM unless noted
A498 renal = conditions: 10 µM unless noted
CCRF-CEM leukemia = conditions: 10 µM unless noted
MOLT-4 leukemia = conditions: 10 µM unless noted
PC-3 prostate = conditions: 10 µM unless noted
CAKI-1 renal = conditions: 10 µM unless noted

## O=C(/C=C/c1ccccc1)c1ccccc1O
HT29 colon
  growth: 84.5%
SNB-75 CNS
  growth: 63.7%
SNB-19 CNS
  growth: 80.1%
U251 CNS
  growth: 61.1%
SK-MEL-5 melanoma
  growth: 94.9%
UACC-62 melanoma
  growth: 85.8%
LOX IMVI melanoma
  growth: 34.9%
SK-MEL-28 melanoma
  growth: 93.9%
SK-MEL-2 melanoma
  growth: 98.6%
EKVX NSCLC
  growth: 89.2%
SN12C renal
  growth: 92.1%
UO-31 renal
  growth: 64.6%
TK-10 renal
  growth: 94.3%
ACHN renal
  growth: 87%
A498 renal
  growth: 98.3%
CCRF-CEM leukemia
  growth: 55.1%
MOLT-4 leukemia
  growth: 70.2%

## O=C1C=CC(=O)N1c1ccccc1
HT29 colon
  growth: 103%
SNB-19 CNS
  growth: 106%
U251 CNS
  growth: 94.1%
SK-MEL-5 melanoma
  growth: 106%
UACC-62 melanoma
  growth: 93.2%
SK-MEL-28 melanoma
  growth: 117%
SK-MEL-2 melanoma
  growth: 103%
EKVX NSCLC
  growth: 99.6%
SN12C renal
  growth: 84.4%
UO-31 renal
  growth: 87.4%
TK-10 renal
  growth: 105%
ACHN renal
  growth: -37.3% (active)
A498 renal
  growth: 105%
MOLT-4 leukemia
  growth: 42.2%

## O=[N+]([O-])c1ccc([I+]c2ccccc2)cc1
HT29 colon
  growth: -55.8% (active)
SNB-19 CNS
  growth: -70.9% (active)
U251 CNS
  growth: -97.1% (active)
PC-3 prostate
  growth: 62.3%
SK-MEL-5 melanoma
  growth: -29.5% (active)
UACC-62 melanoma
  growth: -17.6% (active)
LOX IMVI melanoma
  growth: -81.9% (active)
SK-MEL-28 melanoma
  growth: -76.8% (active)
SK-MEL-2 melanoma
  growth: -17.9% (active)
EKVX NSCLC
  growth: -62.4% (active)
SN12C renal
  growth: -56.2% (active)
UO-31 renal
  growth: 46.9%
TK-10 renal
  growth: 3.24% (active)
ACHN renal
  growth: 64.2%
CAKI-1 renal
  growth: 23.1%
A498 renal
  growth: 39.6%
MOLT-4 leukemia
  growth: 22.9%

## CCCCCCCCCCCCCCCCSC(=NCC)NCC
HT29 colon
  growth: -61.4% (active)
SNB-75 CNS
  growth: 53.3%
SNB-19 CNS
  growth: 55.3%
U251 CNS
  growth: 4.98% (active)
PC-3 prostate
  growth: -42% (active)
SK-MEL-5 melanoma
  growth: -38% (active)
UACC-62 melanoma
  growth: -8.15% (active)
LOX IMVI melanoma
  growth: -91.1% (active)
SN12C renal
  growth: 18.6%
UO-31 renal
  growth: -13.2% (active)
TK-10 renal
  growth: 50.7%
ACHN renal
  growth: -21.6% (active)
CAKI-1 renal
  growth: -25.9% (active)
A498 renal
  growth: 67.4%
CCRF-CEM leukemia
  growth: -48.9% (active)

## O=C1C(=O)c2cccnc2-c2ncccc21
HT29 colon
  growth: -62.9% (active)
SNB-75 CNS
  growth: -13.3% (active)
SNB-19 CNS
  growth: 0.441% (active)
U251 CNS
  growth: -91.5% (active)
PC-3 prostate
  growth: -24.5% (active)
SK-MEL-5 melanoma
  growth: -100% (active)
LOX IMVI melanoma
  growth: -83.8% (active)
SK-MEL-28 melanoma
  growth: -9.12% (active)
SK-MEL-2 melanoma
  growth: -11.1% (active)
EKVX NSCLC
  growth: -49.7% (active)
SN12C renal
  growth: -14.3% (active)
UO-31 renal
  growth: -71.3% (active)
TK-10 renal
  growth: -24% (active)
ACHN renal
  growth: -69.4% (active)
A498 renal
  growth: -39.4% (active)
CCRF-CEM leukemia
  growth: -32.6% (active)
MOLT-4 leukemia
  growth: -45.1% (active)

## COc1c(/C=C/C=O)cc2c(c1OC)OCO2
UACC-62 melanoma
  growth: -90.2% [100 µM] (active) and -97.4% [100 µM] (active)
TK-10 renal
  growth: -2.29% [100 µM] (active) and -52.3% [100 µM] (active)

## CC1(C)CCCC2=C1C(=O)N(SC(Cl)(Cl)Cl)C2=O
SNB-75 CNS
  growth: 96.9%
SNB-19 CNS
  growth: 91.2%
U251 CNS
  growth: 93.8%
PC-3 prostate
  growth: 89.5%
SK-MEL-5 melanoma
  growth: 98%
UACC-62 melanoma
  growth: 96.1%
LOX IMVI melanoma
  growth: 83.9%
SK-MEL-28 melanoma
  growth: 99.4%
SN12C renal
  growth: 93.4%
UO-31 renal
  growth: 79.1%
TK-10 renal
  growth: 88.2%
ACHN renal
  growth: 82.9%
CAKI-1 renal
  growth: 92.4%
A498 renal
  growth: 120%
CCRF-CEM leukemia
  growth: 40.5%
MOLT-4 leukemia
  growth: 21%

## CCCCCCCCCCCCCCCC[N+]1(C)CCCC1c1cccnc1 (centres undefined)
HT29 colon
  growth: 15.1%
SNB-75 CNS
  growth: 37.1%
SNB-19 CNS
  growth: 29.1%
U251 CNS
  growth: 16.7%
PC-3 prostate
  growth: 8.08% (active)
SK-MEL-5 melanoma
  growth: 43.9%
UACC-62 melanoma
  growth: 50.6%
LOX IMVI melanoma
  growth: 49.2%
SK-MEL-28 melanoma
  growth: 97%
SN12C renal
  growth: 44.5%
UO-31 renal
  growth: 91.3%
TK-10 renal
  growth: 49.7%
ACHN renal
  growth: 85.6%
CCRF-CEM leukemia
  growth: 38.7%
MOLT-4 leukemia
  growth: 33%

## O=C1C(=O)c2cc([N+](=O)[O-])ccc2-c2ccccc21
HT29 colon
  growth: -79.4% (active)
SNB-75 CNS
  growth: -98.2% (active)
SNB-19 CNS
  growth: -93.8% (active)
U251 CNS
  growth: -81.5% (active)
SK-MEL-5 melanoma
  growth: -99.6% (active)
UACC-62 melanoma
  growth: -94.2% (active)
LOX IMVI melanoma
  growth: -88.4% (active)
SK-MEL-28 melanoma
  growth: -97% (active)
EKVX NSCLC
  growth: -88.8% (active)
UO-31 renal
  growth: -87.7% (active)
TK-10 renal
  growth: -85.2% (active)
ACHN renal
  growth: -99.3% (active)
CAKI-1 renal
  growth: -68.6% (active)
A498 renal
  growth: 110%
CCRF-CEM leukemia
  growth: -13.5% (active)
MOLT-4 leukemia
  growth: 0.151% (active)

## CCN(CC)CCNC(Cc1ccccc1)c1ccc(OCc2ccccc2)cc1 (centres undefined)
HT29 colon
  growth: 15.4%
SNB-75 CNS
  growth: 71.4%
SNB-19 CNS
  growth: 89.3%
PC-3 prostate
  growth: 56.8%
SK-MEL-5 melanoma
  growth: 72.8%
UACC-62 melanoma
  growth: -50.8% (active)
LOX IMVI melanoma
  growth: 58.6%
SK-MEL-28 melanoma
  growth: 62.5%
SK-MEL-2 melanoma
  growth: 97%
UO-31 renal
  growth: 41%
TK-10 renal
  growth: 64%
ACHN renal
  growth: 61.4%
CAKI-1 renal
  growth: 85.2%
A498 renal
  growth: 49.8%
CCRF-CEM leukemia
  growth: 51.4%
MOLT-4 leukemia
  growth: 57.4%

## CC1OC(OC2C(OC3CCC4(C)C(CCC5(C)C4CC=C4C6CC(C)(C)CCC6(C(=O)O)CCC45C)C3(C)CO)OCC(O)C2O)C(O)C(O)C1O (centres undefined)
UACC-62 melanoma
  growth: -94% [100 µM] (active) and -96.7% [100 µM] (active)
TK-10 renal
  growth: -92.1% [100 µM] (active) and -100% [100 µM] (active)

## O=C(CCl)N1c2ccccc2Sc2c1ccc1ccccc21
HT29 colon
  growth: 69.4%
SNB-75 CNS
  growth: 60.2%
SNB-19 CNS
  growth: 88.9%
U251 CNS
  growth: 63.8%
PC-3 prostate
  growth: 70.6%
SK-MEL-5 melanoma
  growth: 84.5%
UACC-62 melanoma
  growth: 78%
SK-MEL-28 melanoma
  growth: 111%
SK-MEL-2 melanoma
  growth: 82.7%
EKVX NSCLC
  growth: 96.1%
SN12C renal
  growth: 73.8%
UO-31 renal
  growth: 70.4%
TK-10 renal
  growth: 119%
ACHN renal
  growth: 78.7%
A498 renal
  growth: 110%
CCRF-CEM leukemia
  growth: 6.54% (active)
MOLT-4 leukemia
  growth: 12%

Reference: PubChem BioAssay (NCI)
